# Results published in the supplement of paper PMC9023506.
# Where a name gives a salt, the structure may show the parent alone.
# Tested on: Danio rerio larvae (5 dpf)
# Test: habituation to 1-s acoustic pulses, difference vs DMSO (percentage points (treated minus DMSO)); higher = more of the behaviour than the DMSO vehicle control
# Conditions: 10 µM; exposure time: 3 h pre-incubation + 3 h imaging
# Experimental: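 5-dpf wild-type zebrafish larvae were imaged in 96-well plates. They were treated with 190 Tocris FDA-approved drugs at 10 µM (1 µl/ml DMSO) for 3 h before and 3 h during imaging at 28.5 °C, 48 larvae per drug. Automated image analysis gave % time moving and optomotor responses. Values are drug group mean minus DMSO vehicle mean (n=844), in percentage points, for 10 behaviours.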
row,SMILES,habituation to 1-s acoustic pulses
1,CCCCCOC(=O)Nc1nc(=O)n([C@@H]2O[C@H](C)[C@@H](O)[C@H]2O)cc1F [Capecitabine],-3.26
2,CC#C[C@]1(O)CC[C@H]2[C@@H]3CCC4=CC(=O)CCC4=C3[C@@H](c3ccc(N(C)C)cc3)C[C@@]21C [Mifepristone],-0.152
3,CC[C@H](C)C(=O)O[C@H]1C[C@@H](C)C=C2C=C[C@H](C)[C@H](CC[C@@H]3C[C@@H](O)CC(=O)O3)[C@H]21 [Lovastatin],-1.04
4,CCc1nc(N)nc(N)c1-c1ccc(Cl)cc1 [Pyrimethamine],5.04
5,CCC(=O)O[C@]1(C(=O)SCF)[C@H](C)C[C@H]2[C@@H]3C[C@H](F)C4=CC(=O)C=C[C@]4(C)[C@@]3(F)[C@@H](O)C[C@@]21C [Fluticasone propionate],3.04
6,COC(c1ccccc1)(c1ccccc1)[C@H](Oc1nc(C)cc(C)n1)C(=O)O [Ambrisentan],1.34
7,CCCC1O[C@@H]2C[C@H]3[C@@H]4CCC5=CC(=O)C=C[C@]5(C)[C@H]4[C@@H](O)C[C@]3(C)[C@]2(C(=O)CO)O1 (stereo not given in full) [Budesonide],-1.73
8,CC(CCc1ccc(O)cc1)NCCc1ccc(O)c(O)c1 (stereo not given) [Dobutamine hydrochloride],1.34
9,CCCN(CCc1cccs1)[C@H]1CCc2c(O)cccc2C1 [Rotigotine hydrochloride],-12.9
10,CN1CCN2c3ncccc3Cc3ccccc3C2C1 (stereo not given) [Mirtazapine],-2.79
11,CCCc1nc(C(C)(C)O)c(C(=O)O)n1Cc1ccc(-c2ccccc2-c2nnn[nH]2)cc1 [Olmesartan],3.67
12,Nc1nc(F)nc2c1ncn2[C@@H]1O[C@H](CO)[C@@H](O)[C@@H]1O [Fludarabine],-1.56
13,O=C(O)CCCc1ccccc1 [Sodium 4-Phenylbutyrate],-4.19
14,CN(CCOc1ccc(CC2SC(=O)NC2=O)cc1)c1ccccn1 (stereo not given) [Rosiglitazone],0.476
15,CC(=O)O[C@]1(C(C)=O)CC[C@H]2[C@@H]3C=C(C)C4=CC(=O)CC[C@]4(C)[C@H]3CC[C@@]21C [Megestrol Acetate],-2.13
16,CCOC(=O)[C@H](CCc1ccccc1)N[C@H]1CCc2ccccc2N(CC(=O)O)C1=O [Benazepril hydrochloride],3.08
17,CC(c1cc2ccccc2s1)N(O)C(N)=O (stereo not given) [Zileuton],7.12
18,N#C[C@@H]1C[C@@H]2C[C@@H]2N1C(=O)[C@@H](N)C12CC3CC(CC(O)(C3)C1)C2 [Saxagliptin hydrochloride],1.97
19,CC/C(=C(\c1ccccc1)c1ccc(OCCN(C)C)cc1)c1ccccc1 [Tamoxifen citrate],-6.99
20,Cc1c(-c2ccc(O)cc2)n(Cc2ccc(OCCN3CCCCCC3)cc2)c2ccc(O)cc12 [Bazedoxifene acetate],0.273

row,SMILES,habituation to 1-s acoustic pulses
1,Clc1ccc2nsnc2c1NC1=NCCN1 [Tizanidine hydrochloride],-2.36
2,COCCc1ccc(OCC(O)CNC(C)C)cc1 (stereo not given) [Metoprolol tartrate],-3.95
3,Nc1nc(NC2CC2)c2ncn([C@H]3C=C[C@@H](CO)C3)c2n1 [Abacavir hemisulfate],3.08
4,CCCc1nc2c(C)cc(-c3nc4ccccc4n3C)cc2n1Cc1ccc(-c2ccccc2C(=O)O)cc1 [Telmisartan],-0.195
5,CN[C@H]1CC[C@@H](c2ccc(Cl)c(Cl)c2)c2ccccc21 [Sertraline hydrochloride],-2.9
6,CC(C)(C(=O)O)c1ccc(C(O)CCCN2CCC(C(O)(c3ccccc3)c3ccccc3)CC2)cc1 (stereo not given) [Fexofenadine hydrochloride],0.783
7,NS(=O)(=O)c1cc(C(=O)O)c(NCc2ccco2)cc1Cl [Furosemide],1.08
8,CC(C)C(=O)OCC(=O)[C@@]12O[C@H](C3CCCCC3)O[C@@H]1C[C@H]1[C@@H]3CCC4=CC(=O)C=C[C@]4(C)[C@H]3[C@@H](O)C[C@@]12C [Ciclesonide],-1.43
9,COc1ccccc1OCC(O)CN1CCN(CC(=O)Nc2c(C)cccc2C)CC1 (stereo not given) [Ranolazine dihydrochloride],-4.45
10,CN(C)CCc1c[nH]c2ccc(C[C@H]3COC(=O)N3)cc12 [Zolmitriptan],-1.85
11,OCc1cc(C(O)CNCCCCCCOCCCCc2ccccc2)ccc1O (stereo not given) [Salmeterol xinafoate],0.0601
12,Nc1nc(Cl)nc2c1ncn2[C@@H]1O[C@H](CO)[C@@H](O)[C@@H]1F [Clofarabine],-0.305
13,CCc1ccc(CCOc2ccc(CC3SC(=O)NC3=O)cc2)nc1 (stereo not given) [Pioglitazone hydrochloride],0.476
14,C=C1[C@H](CO)[C@@H](O)C[C@@H]1n1cnc2c(=O)[nH]c(N)nc21 [Entecavir],3.17
15,CC(=O)Oc1ccccc1C(=O)O [Aspirin],-5.13
16,CCCCc1nc(Cl)c(CO)n1Cc1ccc(-c2ccccc2-c2nnn[nH]2)cc1 [Losartan potassium],0.91
17,COc1c(C)c2c(c(O)c1C/C=C(\C)CCC(=O)OCCN1CCOCC1)C(=O)OC2 [Mycophenolate mofetil],0.172
18,CC(C)n1c(/C=C/C(O)CC(O)CC(=O)O)c(-c2ccc(F)cc2)c2ccccc21 (stereo not given) [Fluvastatin sodium],4.04
19,CN/C(=N\CCSCc1nc[nH]c1C)NC#N [Cimetidine],5.48
20,COc1ccccc1Oc1c(NS(=O)(=O)c2ccc(C(C)(C)C)cc2)nc(-c2ncccn2)nc1OCCO [Bosentan],4.23
